Growth data for 14 molecules are collected here from PubChem BioAssay (NCI).

Molecules are shown by their SMILES. About 83,000 compounds went through this panel and 20% of them were active in at least one assay; those are over-represented in the sample as a whole.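 Results are percent growth after 48 hours of single-concentration exposure. 100 means growth as in untreated cells, lower positive values show inhibition; negative values down to -100 show cell death.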 A number with no mark means an inactive call. Active and inactive are the calls of the source. Rule for the calls: active = growth percent below 10; inactive = the rest.

Test systems include HCT-15 colon; HT29 colon; SNB-75 CNS; SNB-19 CNS; U251 CNS; PC-3 prostate; SK-MEL-5 melanoma; UACC-62 melanoma; SK-MEL-28 melanoma; LOX IMVI melanoma.
Common to all, as to test: NCI-60 one-dose screen, 48 h (100 = growth as untreated, 0 = no growth, -100 = all killed)
Holding throughout (conditions): 10 µM unless noted

Take `O=c1[nH]ncc(Br)c1Br`: the growth in the assay with HCT-15 colon was 15.7%; in the assay on HT29 colon, -35.1% (active); in the assay on SNB-75 CNS, 79.8%; in the assay with SNB-19 CNS, 72.4%; with U251 CNS it was 30.9%; in the assay on PC-3 prostate, 65.7%. The results for the growth with SK-MEL-5 melanoma, in the assay with UACC-62 melanoma and with SK-MEL-28 melanoma were 69.4%, 87.3% and 14.7%, respectively.

`C/C(=N\Nc1cc(C)c2cc(C)ccc2n1)c1ccccn1`: the growth was -16.5% (active) in the assay with HCT-15 colon; -99.3% (active) in the assay on HT29 colon; 5.85% (active) in the assay with SNB-75 CNS; 20.6% with SNB-19 CNS; -100% (active) in the assay on U251 CNS; 15.2% with PC-3 prostate. Besides, the growth in the assay on SK-MEL-5 melanoma is -98.9% (active); with UACC-62 melanoma, -54.4% (active); in the assay with LOX IMVI melanoma it was -86.4% (active); in the assay with SK-MEL-28 melanoma, -93.3% (active).

In the case of `C[N+](C)(CCCCCC[N+](C)(C)C1c2ccccc2-c2ccccc21)C1c2ccccc2-c2ccccc21`, the growth with HCT-15 colon was 105%; in the assay on HT29 colon, 110%; in the assay on SNB-75 CNS it was 95%; in the assay on SNB-19 CNS, 105%; in the assay with U251 CNS, 96.4%; in the assay with PC-3 prostate, 98.2%. The growth is 111% in the assay with SK-MEL-5 melanoma, 108% in the assay on UACC-62 melanoma, 104% with LOX IMVI melanoma and 111% in the assay on SK-MEL-28 melanoma.

Regarding `CC(C)(C)CC(C)(C)c1ccc(OCCOCC[N+](C)(C)CC(=O)[O-])cc1`, the growth was 105% with HCT-15 colon; 103% in the assay with HT29 colon; 99.2% with SNB-75 CNS; 111% in the assay with SNB-19 CNS; 98.4% in the assay with U251 CNS; 104% with PC-3 prostate. The growth in the assay on SK-MEL-5 melanoma is 106%; in the assay on UACC-62 melanoma, 104%; in the assay with LOX IMVI melanoma, 107%; in the assay on SK-MEL-28 melanoma, 114%.

On to `CC(C)(C)c1ccc(OP(=S)(N/N=C/c2ccccc2O)Oc2ccc(C(C)(C)C)cc2)cc1`, for which the growth is 69.9% in the assay on HCT-15 colon; 69.2% in the assay on HT29 colon; 66.1% in the assay with SNB-75 CNS; 81% in the assay with SNB-19 CNS; 50.4% in the assay on U251 CNS; 30.1% in the assay on PC-3 prostate. For the same molecule, the growth in the assay with SK-MEL-5 melanoma was 73.5%; in the assay on UACC-62 melanoma it was 76.5%; in the assay with LOX IMVI melanoma, 67.6%; in the assay on SK-MEL-28 melanoma, 83.3%.

Regarding `CC[C@]12C=CCN3CC[C@@]4(c5cc([C@H]6CCC(=O)N6)c(OC)cc5N(C)[C@H]4[C@@](O)(C(=O)OC)[C@@H]1OC(C)=O)[C@@H]32`, the growth with HCT-15 colon is 104% [2.5 µM]; in the assay on HT29 colon it was 103% [2.5 µM]; with SNB-75 CNS, 81.6% [2.5 µM]; with SNB-19 CNS it was 105% [2.5 µM]; in the assay on U251 CNS, 98.3% [2.5 µM]; in the assay with PC-3 prostate, 95.5% [2.5 µM]. For the same molecule, the growth in the assay with SK-MEL-5 melanoma is 99.8% [2.5 µM].

For `Cc1cc(Cl)c2c(N(C)C)cccc2n1`, the growth in the assay on HCT-15 colon is 94.1%; in the assay on HT29 colon it was 78%; with SNB-75 CNS, 93.6%; in the assay on SNB-19 CNS, 105%; with U251 CNS, 105%; in the assay with PC-3 prostate, 119%. Besides, the growth in the assay with SK-MEL-5 melanoma was 101%; with UACC-62 melanoma it was 105%; with LOX IMVI melanoma, 84.1%; in the assay with SK-MEL-28 melanoma it was 113%.

As for `COc1ccc(-c2n/c(=C\c3c(O)[nH]c4ccc(OC)cc34)cc3c2=Nc2ccccc2-3)cc1`, the growth was 0.939% (active) in the assay on HCT-15 colon; -47.4% (active) in the assay on HT29 colon; 30.4% with SNB-75 CNS; 38.4% with SNB-19 CNS; -79.3% (active) in the assay with U251 CNS; 75.8% in the assay on PC-3 prostate. Also, the growth in the assay on SK-MEL-5 melanoma is 18.5%; in the assay with UACC-62 melanoma, -56.4% (active); with LOX IMVI melanoma, 27.4%; with SK-MEL-28 melanoma it was -89.9% (active).

As to `CSc1ccc(N(C)c2nc(C)nc3c2CCC3)cc1`, the growth was 7.62% (active) with HCT-15 colon; -9.35% (active) in the assay with HT29 colon; 35.1% in the assay with SNB-75 CNS; 38.1% in the assay on SNB-19 CNS; 12.1% in the assay with U251 CNS; 20.1% in the assay on PC-3 prostate. Further, the growth in the assay with SK-MEL-5 melanoma was -38.2% (active).

With `CC(CNc1nc(Nc2ccc(Cl)c(Cl)c2)nc(C(Cl)(Cl)Cl)n1)N(C)C` (stereo unspecified), the growth in the assay on HCT-15 colon was -27.7% (active); in the assay with HT29 colon, -76.3% (active); with SNB-75 CNS it was -18.9% (active); with SNB-19 CNS, -1.09% (active); in the assay on U251 CNS it was -82.6% (active); in the assay on PC-3 prostate it was -40.3% (active). Also, the figures for the growth in the assay on SK-MEL-5 melanoma, in the assay with UACC-62 melanoma and in the assay on LOX IMVI melanoma were -56.9% (active), -4.78% (active) and -57.2% (active), respectively.

Take `N#C/C(=C\c1ccc(-c2ccc(Br)cc2)o1)c1nc(-c2cccs2)cs1`: the growth in the assay with HCT-15 colon is 98.8%; in the assay with HT29 colon it was 105%; with SNB-75 CNS, 97%; with SNB-19 CNS, 95.1%; in the assay with U251 CNS it was 99.3%; with PC-3 prostate, 95.9%. In addition, the growth in the assay with SK-MEL-5 melanoma is 99.6%; in the assay with UACC-62 melanoma, 86.2%; in the assay on SK-MEL-28 melanoma it was 99.1%.

Consider `c1ccc(C2Cc3ccccc3C2=NC2CCCCC2)cc1` (stereo unspecified), for which the growth with HCT-15 colon is 94.9%; with HT29 colon, 106%; with SNB-75 CNS, 92.3%; in the assay on SNB-19 CNS, 104%; in the assay on U251 CNS, 97.9%; in the assay on PC-3 prostate it was 84.4%. The growth in the assay on SK-MEL-5 melanoma was 103%; in the assay with UACC-62 melanoma, 99.6%; in the assay with LOX IMVI melanoma, 103%; in the assay on SK-MEL-28 melanoma it was 114%.

`Cc1ccc(Nc2c(C(N)=O)cnc3ccc(S(=O)(=O)Nc4cc(C)on4)cc23)cc1`: the growth is 108% in the assay with HCT-15 colon; 98.3% in the assay with HT29 colon; 81% in the assay on SNB-75 CNS; 94.7% in the assay with SNB-19 CNS; 95.6% with U251 CNS; 86.5% in the assay on PC-3 prostate. For the same molecule, the growth in the assay with SK-MEL-5 melanoma is 99%; with UACC-62 melanoma it was 91.8%; in the assay with LOX IMVI melanoma it was 95.8%; in the assay with SK-MEL-28 melanoma it was 101%.

In the case of `NC(Cc1ccc(O)cc1)C(=O)N/N=C/c1ccccc1O` (stereo unspecified), the growth is 96.8% in the assay on HCT-15 colon; 101% in the assay on HT29 colon; 92.7% in the assay on SNB-75 CNS; 110% in the assay with SNB-19 CNS; 96.9% with U251 CNS; 89.3% with PC-3 prostate. In addition, the growth in the assay on SK-MEL-5 melanoma is 103%; in the assay with UACC-62 melanoma, 113%; in the assay on LOX IMVI melanoma, 92.6%; with SK-MEL-28 melanoma, 106%.
